The source of these data is PubChem BioAssay AID434994 (NMMLSC, 2010).

A short description of the experiment: superoxide lowering in aged yeast cells, confirmation, cherry picked compounds (AID 434994).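 Further: cells aged with compound for 7 days at 30 degrees C before staining; 100% equals mean DHE fluorescence of all compound wells on the plate.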 As to conditions: S. cerevisiae aging, superoxide DHE fluorescence; at 10 µM; stronger effect = lower value.

The list shows a part of the results. Unmarked numbers belong to inactive results.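 How the source made its calls: active means superoxide signal below 65% of the plate average of sample wells; inactive means the rest.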

Turning to `CN1CCN(C(=S)SCC(=O)Nc2ccc(Cl)cc2C(=O)c2ccccc2)CC1`, the superoxide response (% of plate) was 111%. Then `C[C@]12CCC3C(CC[C@H]4C[C@@H](O)CC[C@]34C)C1C[C@@H](O)[C@H]2O` (some centres not stated), with 90.6%.
